Measurements taken from ChEMBL document CHEMBL2218924, “A broad activity screen in support of a chemogenomic map for kinase signalling research and drug discovery” (Biochem J, 2013).

Key:
[1] = molecular target: T1, Serine/threonine-protein kinase DCLK2 (Homo sapiens) (UniProt Q8N568); conditions: at 1 µM
T1 sequence (whole entry): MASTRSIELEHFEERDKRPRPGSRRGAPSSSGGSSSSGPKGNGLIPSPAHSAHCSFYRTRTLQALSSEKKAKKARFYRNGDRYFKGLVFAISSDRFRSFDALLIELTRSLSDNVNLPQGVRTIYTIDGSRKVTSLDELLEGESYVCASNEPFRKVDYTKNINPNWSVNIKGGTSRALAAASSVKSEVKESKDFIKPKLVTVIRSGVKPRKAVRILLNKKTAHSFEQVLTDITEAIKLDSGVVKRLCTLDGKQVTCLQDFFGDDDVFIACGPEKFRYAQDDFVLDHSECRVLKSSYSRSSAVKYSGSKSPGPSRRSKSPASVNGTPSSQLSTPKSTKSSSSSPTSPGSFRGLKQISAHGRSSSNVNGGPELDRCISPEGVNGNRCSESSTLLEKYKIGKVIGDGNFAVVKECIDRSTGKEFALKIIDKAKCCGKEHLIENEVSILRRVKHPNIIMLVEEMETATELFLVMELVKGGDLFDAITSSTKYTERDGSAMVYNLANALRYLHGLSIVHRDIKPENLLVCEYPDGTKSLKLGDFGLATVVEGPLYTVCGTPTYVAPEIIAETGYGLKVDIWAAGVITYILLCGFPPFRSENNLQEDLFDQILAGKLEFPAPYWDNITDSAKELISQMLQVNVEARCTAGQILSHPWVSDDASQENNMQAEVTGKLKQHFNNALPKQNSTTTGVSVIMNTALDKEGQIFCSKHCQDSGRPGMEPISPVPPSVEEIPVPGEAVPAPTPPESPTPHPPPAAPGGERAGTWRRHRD

[2] = molecular target: T1, Serine/threonine-protein kinase DCLK2 (Homo sapiens); conditions: at 10 µM
[3] = molecular target: T2, Myotonin-protein kinase (Homo sapiens) (UniProt Q09013); conditions: at 1 µM
T2 sequence (whole entry): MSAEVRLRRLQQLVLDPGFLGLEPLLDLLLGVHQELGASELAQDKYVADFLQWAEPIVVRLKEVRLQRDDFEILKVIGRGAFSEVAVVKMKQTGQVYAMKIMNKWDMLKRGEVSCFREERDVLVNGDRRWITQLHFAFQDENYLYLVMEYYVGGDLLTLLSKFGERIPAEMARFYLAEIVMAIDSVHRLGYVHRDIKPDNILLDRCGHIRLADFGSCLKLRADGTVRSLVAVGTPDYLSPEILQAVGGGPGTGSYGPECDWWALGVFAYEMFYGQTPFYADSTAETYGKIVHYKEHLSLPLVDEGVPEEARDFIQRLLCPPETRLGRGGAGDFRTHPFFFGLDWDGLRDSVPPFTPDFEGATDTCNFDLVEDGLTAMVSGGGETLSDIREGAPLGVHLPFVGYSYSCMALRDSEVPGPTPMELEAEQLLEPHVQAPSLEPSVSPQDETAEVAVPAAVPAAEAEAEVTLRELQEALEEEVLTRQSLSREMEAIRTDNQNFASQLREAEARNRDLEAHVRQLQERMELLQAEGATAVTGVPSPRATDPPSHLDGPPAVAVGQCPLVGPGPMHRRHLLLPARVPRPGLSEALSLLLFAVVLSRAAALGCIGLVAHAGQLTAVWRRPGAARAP

[4] = molecular target: T2, Myotonin-protein kinase (Homo sapiens); conditions: at 10 µM
[5] = molecular target: T3, Serine/threonine-protein kinase 17A (Homo sapiens) (UniProt Q9UEE5); conditions: at 1 µM
T3 sequence (whole entry): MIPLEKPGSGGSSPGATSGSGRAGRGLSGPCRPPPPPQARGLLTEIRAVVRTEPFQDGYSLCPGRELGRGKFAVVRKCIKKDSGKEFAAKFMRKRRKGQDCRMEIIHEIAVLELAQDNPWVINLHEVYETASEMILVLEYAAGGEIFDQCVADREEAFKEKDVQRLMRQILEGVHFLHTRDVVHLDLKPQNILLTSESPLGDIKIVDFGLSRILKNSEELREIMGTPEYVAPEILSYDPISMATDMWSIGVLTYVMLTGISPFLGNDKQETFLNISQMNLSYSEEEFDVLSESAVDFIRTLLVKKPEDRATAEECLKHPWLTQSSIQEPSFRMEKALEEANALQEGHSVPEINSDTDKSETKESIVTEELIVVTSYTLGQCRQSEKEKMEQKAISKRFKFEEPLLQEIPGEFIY

[6] = molecular target: T3, Serine/threonine-protein kinase 17A (Homo sapiens); conditions: at 10 µM
[7] = molecular target: T4, Dual specificity tyrosine-phosphorylation-regulated kinase 2 (Homo sapiens) (UniProt Q92630); conditions: at 1 µM
T4 sequence (whole entry): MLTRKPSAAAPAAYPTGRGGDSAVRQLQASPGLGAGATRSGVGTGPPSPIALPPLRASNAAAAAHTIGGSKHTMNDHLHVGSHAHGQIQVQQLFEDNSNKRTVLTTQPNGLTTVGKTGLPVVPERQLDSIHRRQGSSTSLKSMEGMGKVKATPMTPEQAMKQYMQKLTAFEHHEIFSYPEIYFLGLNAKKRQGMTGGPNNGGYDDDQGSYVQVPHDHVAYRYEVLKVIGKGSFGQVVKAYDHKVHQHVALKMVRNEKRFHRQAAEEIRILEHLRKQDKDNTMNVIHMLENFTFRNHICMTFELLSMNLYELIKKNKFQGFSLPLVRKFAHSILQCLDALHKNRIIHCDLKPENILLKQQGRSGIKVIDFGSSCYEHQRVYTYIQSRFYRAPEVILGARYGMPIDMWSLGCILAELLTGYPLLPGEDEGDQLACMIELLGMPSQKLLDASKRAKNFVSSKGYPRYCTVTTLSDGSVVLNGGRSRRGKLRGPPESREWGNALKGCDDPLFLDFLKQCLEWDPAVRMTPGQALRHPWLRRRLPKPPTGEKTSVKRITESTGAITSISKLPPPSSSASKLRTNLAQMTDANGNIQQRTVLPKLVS

[8] = molecular target: T4, Dual specificity tyrosine-phosphorylation-regulated kinase 2 (Homo sapiens); conditions: at 10 µM
[9] = molecular target: T5, Ephrin type-A receptor 1 (Homo sapiens) (UniProt P21709); conditions: at 1 µM
T5 sequence (whole entry): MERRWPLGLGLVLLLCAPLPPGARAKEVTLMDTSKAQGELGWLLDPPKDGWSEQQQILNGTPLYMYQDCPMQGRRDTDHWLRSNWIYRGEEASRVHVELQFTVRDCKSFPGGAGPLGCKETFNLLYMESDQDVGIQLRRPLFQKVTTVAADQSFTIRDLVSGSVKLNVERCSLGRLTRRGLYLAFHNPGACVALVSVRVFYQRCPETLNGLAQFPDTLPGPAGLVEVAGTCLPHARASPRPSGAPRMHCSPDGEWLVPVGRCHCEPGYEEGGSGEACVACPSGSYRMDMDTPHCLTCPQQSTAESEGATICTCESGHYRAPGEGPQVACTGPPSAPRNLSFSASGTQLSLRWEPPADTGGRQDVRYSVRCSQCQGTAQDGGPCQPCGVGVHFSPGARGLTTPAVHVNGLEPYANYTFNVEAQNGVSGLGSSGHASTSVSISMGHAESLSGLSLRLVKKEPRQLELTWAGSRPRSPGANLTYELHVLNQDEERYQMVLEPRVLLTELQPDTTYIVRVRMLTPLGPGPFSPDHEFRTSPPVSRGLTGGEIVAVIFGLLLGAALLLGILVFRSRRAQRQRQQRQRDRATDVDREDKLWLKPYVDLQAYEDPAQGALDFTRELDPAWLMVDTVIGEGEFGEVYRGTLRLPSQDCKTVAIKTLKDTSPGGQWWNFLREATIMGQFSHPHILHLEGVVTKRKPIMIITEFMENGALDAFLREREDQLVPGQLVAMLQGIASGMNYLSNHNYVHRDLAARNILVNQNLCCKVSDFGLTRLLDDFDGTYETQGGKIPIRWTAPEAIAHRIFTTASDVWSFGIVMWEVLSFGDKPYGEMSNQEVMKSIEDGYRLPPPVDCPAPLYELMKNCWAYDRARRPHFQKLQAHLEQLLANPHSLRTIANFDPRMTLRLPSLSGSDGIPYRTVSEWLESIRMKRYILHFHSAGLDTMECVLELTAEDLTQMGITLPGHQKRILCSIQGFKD

[10] = molecular target: Death-associated protein kinase 2 (Homo sapiens) (UniProt Q9UIK4); conditions: at 1 µM
[11] = molecular target: Death-associated protein kinase 2 (Homo sapiens) (UniProt Q9UIK4); conditions: at 10 µM
[12] = molecular target: T6, Discoidin domain-containing receptor 2 (Homo sapiens) (UniProt Q16832); conditions: at 1 µM
T6 sequence (whole entry): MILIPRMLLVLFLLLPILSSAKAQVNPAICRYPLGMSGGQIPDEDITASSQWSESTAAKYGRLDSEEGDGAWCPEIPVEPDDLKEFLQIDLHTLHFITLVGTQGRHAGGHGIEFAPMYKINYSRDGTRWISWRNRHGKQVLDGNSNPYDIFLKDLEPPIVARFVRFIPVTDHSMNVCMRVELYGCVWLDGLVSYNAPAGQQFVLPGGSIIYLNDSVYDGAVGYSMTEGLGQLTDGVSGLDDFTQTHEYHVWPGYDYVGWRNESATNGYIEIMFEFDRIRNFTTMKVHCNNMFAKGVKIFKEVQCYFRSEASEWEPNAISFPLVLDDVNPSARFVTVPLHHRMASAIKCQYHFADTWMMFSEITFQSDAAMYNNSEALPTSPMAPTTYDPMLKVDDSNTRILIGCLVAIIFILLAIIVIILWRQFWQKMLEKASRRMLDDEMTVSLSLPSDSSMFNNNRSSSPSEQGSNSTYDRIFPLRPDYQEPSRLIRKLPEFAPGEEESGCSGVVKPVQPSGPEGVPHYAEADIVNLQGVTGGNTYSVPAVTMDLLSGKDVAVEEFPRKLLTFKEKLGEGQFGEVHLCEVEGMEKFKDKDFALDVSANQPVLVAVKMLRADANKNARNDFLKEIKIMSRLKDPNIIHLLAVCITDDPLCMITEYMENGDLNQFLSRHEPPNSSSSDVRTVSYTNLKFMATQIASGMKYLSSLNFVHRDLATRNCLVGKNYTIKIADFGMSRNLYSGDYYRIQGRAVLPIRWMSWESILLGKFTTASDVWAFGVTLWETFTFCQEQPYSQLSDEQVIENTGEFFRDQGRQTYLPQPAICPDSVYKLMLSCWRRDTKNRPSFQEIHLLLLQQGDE

[13] = molecular target: T6, Discoidin domain-containing receptor 2 (Homo sapiens); conditions: at 10 µM
[14] = molecular target: T5, Ephrin type-A receptor 1 (Homo sapiens); conditions: at 10 µM
[15] = molecular target: Ephrin type-A receptor 2 (Homo sapiens) (UniProt P29317); conditions: at 1 µM
[16] = molecular target: Ephrin type-A receptor 2 (Homo sapiens) (UniProt P29317); conditions: at 10 µM
[17] = molecular target: T7, Ephrin type-A receptor 3 (Homo sapiens) (UniProt P29320); conditions: at 1 µM
T7 sequence (whole entry): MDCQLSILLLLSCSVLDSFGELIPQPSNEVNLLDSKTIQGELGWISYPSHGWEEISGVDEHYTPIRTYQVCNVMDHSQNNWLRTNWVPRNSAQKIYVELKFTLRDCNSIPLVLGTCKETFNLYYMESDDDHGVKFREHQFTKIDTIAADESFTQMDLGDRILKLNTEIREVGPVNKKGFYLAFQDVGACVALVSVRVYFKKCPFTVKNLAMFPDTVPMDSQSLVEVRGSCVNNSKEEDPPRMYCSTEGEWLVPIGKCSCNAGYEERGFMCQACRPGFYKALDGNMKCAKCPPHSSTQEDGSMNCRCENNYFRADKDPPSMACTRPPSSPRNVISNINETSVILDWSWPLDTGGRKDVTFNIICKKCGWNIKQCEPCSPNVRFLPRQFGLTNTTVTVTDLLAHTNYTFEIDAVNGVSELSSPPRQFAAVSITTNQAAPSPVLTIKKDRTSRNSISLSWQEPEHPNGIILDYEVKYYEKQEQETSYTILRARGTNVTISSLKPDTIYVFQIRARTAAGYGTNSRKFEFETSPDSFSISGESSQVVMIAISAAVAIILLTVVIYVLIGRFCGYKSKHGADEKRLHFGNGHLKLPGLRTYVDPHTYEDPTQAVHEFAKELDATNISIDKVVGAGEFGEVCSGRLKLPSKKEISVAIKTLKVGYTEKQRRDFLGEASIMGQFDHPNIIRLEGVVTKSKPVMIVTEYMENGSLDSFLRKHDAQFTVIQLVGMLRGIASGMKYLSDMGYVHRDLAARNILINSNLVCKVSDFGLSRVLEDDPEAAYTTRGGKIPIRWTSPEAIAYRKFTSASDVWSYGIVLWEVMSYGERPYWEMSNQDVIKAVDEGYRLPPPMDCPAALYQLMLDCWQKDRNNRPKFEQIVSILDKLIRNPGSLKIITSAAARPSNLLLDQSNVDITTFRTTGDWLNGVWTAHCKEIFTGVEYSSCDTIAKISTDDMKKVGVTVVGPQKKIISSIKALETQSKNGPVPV

[18] = molecular target: Epidermal growth factor receptor (Homo sapiens) (UniProt P00533); conditions: at 1 µM
Sequence of Epidermal growth factor receptor (Homo sapiens) (P00533 whole entry): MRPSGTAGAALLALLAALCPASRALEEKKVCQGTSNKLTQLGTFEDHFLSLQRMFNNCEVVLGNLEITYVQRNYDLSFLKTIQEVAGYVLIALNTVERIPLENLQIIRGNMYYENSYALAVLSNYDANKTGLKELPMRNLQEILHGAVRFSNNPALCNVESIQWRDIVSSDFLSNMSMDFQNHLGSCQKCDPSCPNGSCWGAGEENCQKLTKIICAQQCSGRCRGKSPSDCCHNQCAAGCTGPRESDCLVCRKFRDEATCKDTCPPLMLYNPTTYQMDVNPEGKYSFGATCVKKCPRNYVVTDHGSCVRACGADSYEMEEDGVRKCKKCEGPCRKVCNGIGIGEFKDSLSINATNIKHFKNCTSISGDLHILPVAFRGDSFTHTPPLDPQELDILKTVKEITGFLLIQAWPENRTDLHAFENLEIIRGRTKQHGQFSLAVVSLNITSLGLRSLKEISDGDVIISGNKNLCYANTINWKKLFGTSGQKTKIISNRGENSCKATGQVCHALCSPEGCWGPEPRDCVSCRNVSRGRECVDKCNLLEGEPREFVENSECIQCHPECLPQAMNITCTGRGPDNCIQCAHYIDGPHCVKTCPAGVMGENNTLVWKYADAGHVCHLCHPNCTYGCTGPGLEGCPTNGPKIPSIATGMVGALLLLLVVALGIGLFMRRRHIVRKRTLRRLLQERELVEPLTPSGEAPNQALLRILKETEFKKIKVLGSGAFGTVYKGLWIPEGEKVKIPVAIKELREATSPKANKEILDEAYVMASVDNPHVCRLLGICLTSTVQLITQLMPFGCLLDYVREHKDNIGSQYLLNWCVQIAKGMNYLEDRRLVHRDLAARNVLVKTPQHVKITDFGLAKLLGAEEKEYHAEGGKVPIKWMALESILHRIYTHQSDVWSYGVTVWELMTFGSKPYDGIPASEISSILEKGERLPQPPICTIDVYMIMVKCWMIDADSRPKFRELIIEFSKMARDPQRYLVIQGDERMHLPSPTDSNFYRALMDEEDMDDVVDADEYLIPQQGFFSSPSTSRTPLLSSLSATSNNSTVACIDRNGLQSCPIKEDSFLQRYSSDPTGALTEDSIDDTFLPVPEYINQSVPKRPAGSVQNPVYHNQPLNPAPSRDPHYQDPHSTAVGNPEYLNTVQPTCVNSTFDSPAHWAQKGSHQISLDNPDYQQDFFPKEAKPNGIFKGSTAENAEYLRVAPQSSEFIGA

Sequence of Ephrin type-A receptor 2 (Homo sapiens) (P29317 whole entry): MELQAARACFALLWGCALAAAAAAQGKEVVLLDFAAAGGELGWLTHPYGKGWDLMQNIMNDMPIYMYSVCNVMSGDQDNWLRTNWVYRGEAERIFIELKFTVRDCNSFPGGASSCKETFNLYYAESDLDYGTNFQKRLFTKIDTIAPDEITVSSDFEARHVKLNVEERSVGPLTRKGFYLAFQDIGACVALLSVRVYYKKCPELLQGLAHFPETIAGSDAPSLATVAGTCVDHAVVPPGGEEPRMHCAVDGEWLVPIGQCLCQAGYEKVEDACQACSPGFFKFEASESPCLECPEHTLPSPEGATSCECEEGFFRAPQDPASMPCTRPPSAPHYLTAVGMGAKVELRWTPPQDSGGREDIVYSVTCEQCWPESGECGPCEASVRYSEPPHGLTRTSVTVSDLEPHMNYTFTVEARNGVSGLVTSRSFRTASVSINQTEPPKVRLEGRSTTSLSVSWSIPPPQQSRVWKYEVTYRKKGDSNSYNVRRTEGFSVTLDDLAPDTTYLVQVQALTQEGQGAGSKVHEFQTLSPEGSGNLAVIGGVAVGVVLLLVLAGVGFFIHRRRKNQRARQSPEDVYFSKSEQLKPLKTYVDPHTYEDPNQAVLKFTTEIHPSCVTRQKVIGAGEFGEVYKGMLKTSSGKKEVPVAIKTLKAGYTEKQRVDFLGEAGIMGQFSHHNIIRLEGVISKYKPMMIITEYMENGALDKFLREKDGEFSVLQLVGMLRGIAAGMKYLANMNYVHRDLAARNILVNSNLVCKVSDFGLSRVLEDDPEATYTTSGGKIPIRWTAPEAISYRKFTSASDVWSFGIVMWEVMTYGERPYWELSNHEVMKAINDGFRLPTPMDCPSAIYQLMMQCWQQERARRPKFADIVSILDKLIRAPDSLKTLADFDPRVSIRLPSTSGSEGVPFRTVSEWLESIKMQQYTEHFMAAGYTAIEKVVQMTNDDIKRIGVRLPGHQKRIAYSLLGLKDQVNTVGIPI
Sequence of Death-associated protein kinase 2 (Homo sapiens) (Q9UIK4 whole entry, looked up, the tested form may be a part): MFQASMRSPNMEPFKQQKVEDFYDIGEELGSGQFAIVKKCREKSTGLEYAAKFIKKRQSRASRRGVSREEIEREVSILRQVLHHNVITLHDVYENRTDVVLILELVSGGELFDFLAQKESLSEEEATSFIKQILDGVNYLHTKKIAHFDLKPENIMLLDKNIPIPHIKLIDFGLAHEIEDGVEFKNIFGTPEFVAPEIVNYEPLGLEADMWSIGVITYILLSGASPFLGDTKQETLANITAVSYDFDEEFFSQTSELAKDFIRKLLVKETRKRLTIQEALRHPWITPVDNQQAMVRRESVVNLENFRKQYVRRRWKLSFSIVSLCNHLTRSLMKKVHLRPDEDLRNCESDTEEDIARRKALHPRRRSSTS

## COc1ccc(-c2cnc3c(-c4ccsc4)cnn3c2)cc1
[1]
  residual activity: 84%
[2]
  residual activity: 100%
[3]
  residual activity: 145%
[4]
  residual activity: 129%
[5]
  residual activity: 95%
[6]
  residual activity: 98%
[7]
  residual activity: 100%
[8]
  residual activity: 94%

## O=S(=O)(c1cccc2cnccc12)N1CCCNCC1
[9]
  residual activity: 100%

## CCCCc1c(-c2ccc(OC)cc2)[nH]c2nccnc12
[10]
  residual activity: 101%
[11]
  residual activity: 100%
[1]
  residual activity: 72%
[2]
  residual activity: 106%
[12]
  residual activity: 71%
[13]
  residual activity: 59%
[5]
  residual activity: 79%
[6]
  residual activity: 80%
[9]
  residual activity: 29%
[14]
  residual activity: 3%
[15]
  residual activity: 87%
[16]
  residual activity: 82%
[17]
  residual activity: 74%

## O=c1cc(N2CCOCC2)oc2c(-c3ccccc3)cccc12
[2]
  residual activity: 76%
[3]
  residual activity: 134%
[4]
  residual activity: 130%

## N#C/C(=C\c1ccc(O)c(O)c1)C(=O)NCc1ccccc1
[1]
  residual activity: 69%
[2]
  residual activity: 88%
[12]
  residual activity: 119%
[7]
  residual activity: 87%
[8]
  residual activity: 73%
[18]
  residual activity: 125%
[16]
  residual activity: 101%

## CN([C@@H](Cc1ccc(OS(=O)(=O)c2cccc3cnccc23)cc1)C(=O)N1CCN(c2ccccc2)CC1)S(=O)(=O)c1cccc2cnccc12
[3]
  residual activity: 135%
[4]
  residual activity: 115%
[5]
  residual activity: 117%
